# From the supplement of paper PMC8728848
# Only a selection was taken, and the strongest signals are over-represented in it overall.
# B1: PNA (Arachis hypogaea), P02872 (protein)
# chain: MKPFCVFLTFFLLLAASSKKVDSAETVSFNFNSFSEGNPAINFQGDVTVLSNGNIQLTNLNKVNSVGRVLYAMPVRIWSSATGNVASFLTSFSFEMKDIKDYDPADGIIFFIAPEDTQIPAGSIGGGTLGVSDTKGAGHFVGVEFDTYSNSEYNDPPTDHVGIDVNSVDSVKTVPWNSVSGAVVKVTVIYDSSTKTLSVAVTNDNGDITTIAQVVDLKAKLPERVKFGFSASGSLGGRQIHLIRSWSFTSTLITTTRRSIDNNEKKIMNMASA
# What was measured:
# Assay in all cases: glycan array binding signal (z-score within array); higher = stronger binding
# Conditions in all cases: glycan notation: IUPAC condensed, linker removed
# [1] = target: Glc(a1-6)Glc(a1-6)Glc(a1-6)Glc
# Outline: (§1)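 Glycan array data were curated from 3228 arrays in the Consortium for Functional Glycomics database and kept only where the protein sequence was available. Glycan names were converted to IUPAC-condensed notation, and columns mapping to the same glycan were averaged. The binding signal is a within-array Z-score, averaged across arrays of the same protein sequence at different concentrations or buffers and across linkers. Negative Z-scores can be read as non-binding.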
# [2] = target: Glc(b1-4)Glc(b1-4)Glc(b1-4)Glc(b1-4)Glc(b1-4)Glc(b1-4)Glc(b1-4)Glc(b1-4)Glc
# Outline: as §1
# [3] = target: Glc(b1-4)Glc(b1-4)Glc(b1-4)Glc(b1-4)Glc(b1-4)Glc(b1-4)Glc(b1-4)Glc(b1-4)Glc(b1-4)Glc
# Outline: as §1
# [4] = target: Glc(b1-4)Glc(b1-4)Glc(b1-4)Glc(b1-4)Glc(b1-4)Glc(b1-4)Glc(b1-4)Glc(b1-4)Glc(b1-4)Glc(b1-4)Glc
# Outline: as §1
# [5] = target: Glc(b1-4)Glc(b1-4)Glc(b1-4)Glc(b1-4)Glc(b1-4)Glc(b1-4)Glc(b1-4)Glc(b1-4)Glc(b1-4)Glc(b1-4)Glc(b1-4)Glc
# Outline: as §1
# [6] = target: Glc(b1-4)Glc(b1-4)Glc(b1-4)Glc(b1-4)Glc(b1-4)Glc(b1-4)Glc(b1-4)Glc(b1-4)Glc(b1-4)Glc(b1-4)Glc(b1-4)Glc(b1-4)Glc
# Outline: as §1
# [7] = target: GlcA(b1-3)Gal
# Outline: as §1
# [8] = target: GlcA3S(b1-3)Gal(b1-4)GlcNAc(b1-2)Man
# Outline: as §1
# [9] = target: GlcNAc(b1-2)Gal(b1-3)GalNAc
# Outline: as §1
# [10] = target: GlcNAc(b1-2)Man(a1-3)[GlcNAc(b1-2)Man(a1-6)]Man(b1-4)GlcNAc(b1-4)GlcNAc
# Outline: as §1
# [11] = target: GlcNAc(b1-3)Gal(b1-4)GlcNAc(b1-2)Man(a1-3)[GlcNAc(b1-3)Gal(b1-4)GlcNAc(b1-2)Man(a1-6)]Man(b1-4)GlcNAc(b1-4)GlcNAc
# Outline: as §1
# [12] = target: GlcNAc(b1-3)Gal(b1-4)GlcNAc(b1-2)Man(a1-3)[GlcNAc(b1-3)Gal(b1-4)GlcNAc(b1-2)Man(a1-6)]Man(b1-4)GlcNAc(b1-4)[Fuc(a1-6)]GlcNAc
# Outline: as §1
# [13] = target: GlcNAc(b1-3)Gal(b1-4)GlcNAc(b1-3)Gal(b1-4)GlcNAc(b1-3)Gal(b1-4)GlcNAc(b1-3)Gal(b1-4)GlcNAc(b1-2)[GlcNAc(b1-3)Gal(b1-4)GlcNAc(b1-3)Gal(b1-4)GlcNAc(b1-3)Gal(b1-4)GlcNAc(b1-3)Gal(b1-4)GlcNAc(b1-6)]Man(a1-6)[GlcNAc(b1-3)Gal(b1-4)GlcNAc(b1-3)Gal(b1-4)GlcNAc(b1-3)Gal(b1-4)GlcNAc(b1-3)Gal(b1-4)GlcNAc(b1-2)Man(a1-3)]Man(b1-4)GlcNAc(b1-4)[Fuc(a1-6)]GlcNAc
# Outline: as §1
# [14] = target: GlcNAc(b1-3)Gal(b1-4)GlcNAc(b1-6)[Gal(b1-3)]GalNAc
# Outline: as §1
# [15] = target: GlcNAc(b1-3)[GlcNAc(b1-6)]Gal
# Outline: as §1
# [16] = target: GlcNAc(b1-3)[GlcNAc(b1-6)]Gal(b1-4)GlcNAc(b1-3)[GlcNAc(b1-6)]Gal(b1-4)GlcNAc(b1-3)Gal(b1-4)Glc
# Outline: as §1
# [17] = target: GlcNAc(b1-4)GlcNAc
# Outline: as §1
# [18] = target: GlcNAc(b1-4)GlcNAc(b1-4)GlcNAc(b1-4)GlcNAc
# Outline: as §1
# [19] = target: HexA(a1-3)GalNAc4S(b1-4)GlcA(b1-3)GalNAc4S(b1-4)GlcA(b1-3)GalNAc4S(b1-4)GlcA(b1-3)GalNAc4S(b1-4)GlcA(b1-3)GalNAc4S(b1-4)GlcA(b1-3)GalNAc4S(b1-4)GlcA(b1-3)GalNAc4S
# Outline: as §1
# [20] = target: Man(a1-2)Man(a1-6)[Man(a1-3)]Man(a1-6)[Man(a1-2)Man(a1-2)Man(a1-3)]Man(b1-4)GlcNAc(b1-4)GlcNAc
# Outline: as §1
# [21] = target: Neu5Ac(a2-3)Gal
# Outline: as §1
# [22] = target: Neu5Ac(a2-3)Gal(b1-3)GalNAc(b1-3)Gal(a1-4)Gal(b1-4)Glc
# Outline: as §1
# [23] = target: Neu5Ac(a2-3)Gal(b1-3)GlcNAc(b1-2)Man(a1-3)[Neu5Ac(a2-3)Gal(b1-3)GlcNAc(b1-2)Man(a1-6)]Man(b1-4)GlcNAc(b1-4)GlcNAc
# Outline: as §1
# [24] = target: Neu5Ac(a2-3)Gal(b1-3)[Neu5Ac(a2-3)Gal(b1-4)]GlcNAc
# Outline: as §1
# [25] = target: Neu5Ac(a2-3)Gal(b1-3)[Neu5Ac(a2-6)]GalNAc
# Outline: as §1
# [26] = target: Neu5Ac(a2-3)Gal(b1-4)GlcNAc(b1-2)Man(a1-3)[Neu5Ac(a2-3)Gal(b1-4)GlcNAc(b1-2)Man(a1-6)]Man(b1-4)GlcNAc(b1-4)GlcNAc
# Outline: as §1
# [27] = target: Neu5Ac(a2-3)Gal(b1-4)GlcNAc(b1-2)Man(a1-3)[Neu5Ac(a2-3)Gal(b1-4)GlcNAc(b1-2)Man(a1-6)]Man(b1-4)GlcNAc(b1-4)[Fuc(a1-6)]GlcNAc
# Outline: as §1
# [28] = target: Neu5Ac(a2-3)Gal(b1-4)[Fuc(a1-3)]GlcNAc6S
# Outline: as §1
# [29] = target: Neu5Ac(a2-3)Gal(b1-4)[Qui(a1-3)]GlcNAc(b1-3)Gal
# Outline: as §1
# [30] = target: Neu5Ac(a2-3)GalNBz(b1-4)GlcNAc
# Outline: as §1
# [31] = target: Neu5Ac(a2-3)[GalNAc(b1-4)]Gal(b1-3)GalNAc(b1-4)[Neu5Ac(a2-3)]Gal(b1-4)Glc
# Outline: as §1
# [32] = target: Neu5Ac(a2-3)[GalNAc(b1-4)]Gal(b1-4)GlcNAc
# Outline: as §1
# [33] = target: Neu5Ac(a2-6)Gal(b1-4)GlcNAc(b1-2)Man(a1-3)[Neu5Ac(a2-6)Gal(b1-4)GlcNAc(b1-2)Man(a1-6)]Man(b1-4)GlcNAc(b1-4)[Fuc(a1-6)]GlcNAc
# Outline: as §1
# [34] = target: Neu5Ac(a2-6)Gal(b1-4)GlcNAc(b1-3)[Neu5Ac(a2-6)Gal(b1-4)GlcNAc(b1-6)]Gal(b1-4)Glc
# Outline: as §1
# [35] = target: Neu5Ac(b2-3)Gal(b1-4)Glc
# Outline: as §1
# [36] = target: Neu5Ac9Ac(a2-3)Gal(b1-4)GlcNAc
# Outline: as §1
# [37] = target: Neu5Ac9Ac(a2-3)Gal(b1-4)[Fuc(a1-3)]GlcNAc
# Outline: as §1
# [38] = target: Neu5Gc(a2-6)GalNAc
# Outline: as §1
# [39] = target: Xyl(b1-4)Xyl(b1-4)Xyl(b1-4)Xyl(b1-4)Xyl(b1-4)Xyl
# Outline: as §1
binder,measurement,setting,value
B1,glycan array binding signal (z-score),[1],-0.136
same,glycan array binding signal (z-score),[2],0.924
same,glycan array binding signal (z-score),[3],1.4
same,glycan array binding signal (z-score),[4],2.88
same,glycan array binding signal (z-score),[5],1.98
same,glycan array binding signal (z-score),[6],2.23
same,glycan array binding signal (z-score),[7],-0.167
same,glycan array binding signal (z-score),[8],-0.368
same,glycan array binding signal (z-score),[9],-0.177
same,glycan array binding signal (z-score),[10],-0.143
same,glycan array binding signal (z-score),[11],0.227
same,glycan array binding signal (z-score),[12],0.22
same,glycan array binding signal (z-score),[13],1.96
same,glycan array binding signal (z-score),[14],5.04
same,glycan array binding signal (z-score),[15],-0.195
same,glycan array binding signal (z-score),[16],2.02
same,glycan array binding signal (z-score),[17],-0.113
same,glycan array binding signal (z-score),[18],-0.195
same,glycan array binding signal (z-score),[19],-0.195
same,glycan array binding signal (z-score),[20],-0.178
same,glycan array binding signal (z-score),[21],-0.171
same,glycan array binding signal (z-score),[22],-0.112
same,glycan array binding signal (z-score),[23],-0.061
same,glycan array binding signal (z-score),[24],-0.21
same,glycan array binding signal (z-score),[25],-0.176
same,glycan array binding signal (z-score),[26],-0.148
same,glycan array binding signal (z-score),[27],-0.306
same,glycan array binding signal (z-score),[28],-0.225
same,glycan array binding signal (z-score),[29],-0.195
same,glycan array binding signal (z-score),[30],-0.195
same,glycan array binding signal (z-score),[31],-0.195
same,glycan array binding signal (z-score),[32],-0.138
same,glycan array binding signal (z-score),[33],-0.21
same,glycan array binding signal (z-score),[34],-0.195
same,glycan array binding signal (z-score),[35],-0.195
same,glycan array binding signal (z-score),[36],-0.073
same,glycan array binding signal (z-score),[37],-0.195
same,glycan array binding signal (z-score),[38],-0.162
same,glycan array binding signal (z-score),[39],-0.195
